GALC G270D up: enhancers of human galactocerebrosidase G270D mutant activity in cells; 145M-Twi-hGALC-G270D cells (Twitcher mouse brain line with human GALC G270D), HMU-beta-Gal fluorescence, 48 h; Potency, µM (doses to about 57.5 µM), hits mostly activators; 45,000 tested, 0.1% active; AID 1159614; also: 0% is about no effect; nearly all actives have a fitted effect of over 65% in size
Target sequence (P54803 whole entry G286D): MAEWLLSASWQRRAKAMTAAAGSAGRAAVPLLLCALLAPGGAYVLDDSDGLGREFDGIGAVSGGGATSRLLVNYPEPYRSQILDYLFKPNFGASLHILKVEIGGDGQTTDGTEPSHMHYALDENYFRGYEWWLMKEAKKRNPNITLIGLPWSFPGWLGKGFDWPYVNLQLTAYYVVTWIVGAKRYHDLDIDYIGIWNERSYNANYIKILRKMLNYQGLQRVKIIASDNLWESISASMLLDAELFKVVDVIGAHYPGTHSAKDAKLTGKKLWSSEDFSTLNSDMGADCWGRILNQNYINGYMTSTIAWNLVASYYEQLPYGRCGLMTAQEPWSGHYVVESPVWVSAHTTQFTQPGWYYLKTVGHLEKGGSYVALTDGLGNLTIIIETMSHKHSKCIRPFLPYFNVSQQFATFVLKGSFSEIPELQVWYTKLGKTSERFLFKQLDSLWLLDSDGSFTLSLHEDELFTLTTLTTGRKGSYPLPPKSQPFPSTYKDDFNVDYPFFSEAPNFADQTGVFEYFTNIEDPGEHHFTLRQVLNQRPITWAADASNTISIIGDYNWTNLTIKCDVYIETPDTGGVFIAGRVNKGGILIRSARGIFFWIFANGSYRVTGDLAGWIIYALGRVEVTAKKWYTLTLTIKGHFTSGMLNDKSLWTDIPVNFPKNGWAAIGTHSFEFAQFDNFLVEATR
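Live 145M-Twi cells (Twitcher mouse brain-derived, GALC-null) stably expressing human GALC-G270D, with a wild-type GALC line, were compound-treated. Residual GALC activity was then read as fluorescence from 0.1 mM final HMU-β-gal at pH 5.2; higher signal means activation.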
HTT promoter inh: HTT promoter inhibition. HEK293 HTT promoter firefly luciferase reporter, 24 h. Potency, µM (titrated, usually from 57.5 µM), for inactives: at the highest dose activity change, negative = inhibition, most hits filed as inhibitors. 48,000 tested, 0.93% active; also: nearly all actives have a fitted effect of over 50% in size
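HEK293 cells carrying firefly luciferase reporters were seeded at 2,500 per well in Opti-MEM and cultured for 24 h. They were then treated with compounds at up to 57.5 uM final for 24 h at 37 degrees C before Dual-Glo luminescence readout.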
HTT-AS promoter: activates huntingtin-antisense promoter activity; Potency, µM (top dose mostly 57.5 µM), for inactives: at the top dose activity change, positive = activation, most hits filed as activators; 48,000 tested, 0.24% active; HEK293 HTT-AS promoter firefly luciferase reporter, 24 h; response scale: percent change from vehicle, -100% = no light; also: nearly all actives have a fitted effect of over 55% in size
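HEK293 cells carrying firefly luciferase reporters were seeded at 2,500 per well in Opti-MEM and cultured for 24 h. They were then treated with compounds at up to 57.5 uM final for 24 h at 37 degrees C before Dual-Glo luminescence readout.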
NTMT1 inhibitor: blocks human N-terminal methyltransferase 1 activity. NTMT1 MTase-Glo SAH luminescence, purified enzyme. Q9BV86. 59,000 tested, 2.5% active. Potency, µM (series often up to 114 µM), for the others: top-dose activity change, negative = inhibition, most hits filed as inhibitors;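 also: plate controls were DMSO vehicle for no effect and no enzyme for full effect; nearly all actives have a fitted effect of over 65% in size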
An asterisk follows results filed as active; ! = not active in a repeat; [ ] = remark or other dose. Sampled rows, rich in hits. Any-hit rate of the full collection: about 2.7%. Calls follow the shape of the dose curve; as a rule, active = well fitted curve in the direction sought with a large enough effect; inconclusive = small, poorly fitted or top-dose-only effect, or another doubt; inactive = no such curve, though single readings can be large; an effect the other way counts as inactive or inconclusive. Potency is read from the fitted curve at half-maximal effect.

`CCCN(CCC)C(=O)Cn1c(=O)n(-c2ccc(CC)cc2)c(=O)c2c3c(sc21)CCC3` gave GALC G270D up inactive, HTT promoter inh -14.6%, HTT-AS promoter -22.5% and NTMT1 inhibitor 89.1µM*.
Screening CC(=O)c1c(C)oc2ccc(N(C(=O)Oc3ccccc3)S(=O)(=O)c3ccc(Cl)cc3)cc12 returned GALC G270D up inactive, HTT promoter inh -6.9%, HTT-AS promoter 11.9%[11.5 µM] and NTMT1 inhibitor 14.7%.
For Cn1ncnc1[C@@H]1c2n[nH]c(=O)c3cc(F)cc(c23)N[C@H]1c1ccc(F)cc1 the results were NTMT1 inhibitor 3.0%[57.5 µM].
Screening CC(C)(C)C1CCc2oc3ccc(NS(=O)(=O)c4ccc(C(=O)O)cc4)cc3c2C1 (stereo unspecified) returned GALC G270D up inactive, HTT promoter inh -9.4%, HTT-AS promoter -10.6% and NTMT1 inhibitor 50.1µM*.
Screening Cc1cccc(N2CCN(C(=O)c3ccc4nc(N5CCC(C)CC5)sc4c3)CC2)c1C returned GALC G270D up inactive, HTT promoter inh 2.51µM*, HTT-AS promoter -74.7% and NTMT1 inhibitor -3.8%.
For CN(C)CCOC(C)(c1ccccc1)c1ccc(Cl)cc1 (stereo unspecified) the results were NTMT1 inhibitor 12.6%[57.5 µM].
Screening CN(C)c1ccc(Nc2ncnc3sc4c(c23)CCCC4)cc1 returned GALC G270D up inactive, HTT promoter inh 11.2µM*, HTT-AS promoter -78.6% and NTMT1 inhibitor inconclusive.
For COC(=O)Nc1nc2ccc(C(=O)c3cccs3)cc2[nH]1 the results were GALC G270D up inactive, HTT promoter inh -1.8%, HTT-AS promoter -9.2% and NTMT1 inhibitor 28.2µM*!.
`CCc1ccc(NC(=O)c2sc3nc(C)c(Cl)c(C)c3c2NC(=O)c2ccccc2OC)cc1` gave GALC G270D up inactive, HTT promoter inh 1.5%, HTT-AS promoter -1.0% and NTMT1 inhibitor 2.5%.
`CCS(=O)(=O)N1CCc2cc(C(=O)NCCc3ccccc3)ccc21` gave GALC G270D up inactive, HTT promoter inh 56.5%, HTT-AS promoter inconclusive and NTMT1 inhibitor 89.1µM*.
`CO[C@H]1C=CC=C(C)C(=O)NC2=CC(=O)C(NCCN(C)C)=C(C[C@@H](C)C[C@H](OC)[C@@H](O)[C@@H](C)C=C(C)[C@@H]1OC(N)=O)C2=O` gave HTT promoter inh inconclusive, HTT-AS promoter -91.7% and NTMT1 inhibitor 27.1µM*.
Screening CCCc1ccc(C2Sc3ccccc3NC3=C2C(=O)c2ccccc23)cc1 (stereo unspecified) returned GALC G270D up inactive, HTT promoter inh 31.6µM*, HTT-AS promoter -53.5% and NTMT1 inhibitor 2.9%.
Cc1ccc(NC(=O)CCOc2ccccc2)cc1 was read as GALC G270D up inactive, HTT promoter inh 47.7%, HTT-AS promoter 10µM* and NTMT1 inhibitor 9.0%.
For [2H]C([2H])(Nc1nc(-c2ccccc2C([2H])(C([2H])([2H])[2H])C([2H])([2H])[2H])ncc1C)c1ccc(-n2ccnn2)cc1 the results were NTMT1 inhibitor 10.6%.
`CCCc1cc(C(=O)N[C@H](Cc2ccc(-c3cccc(OC(F)(F)F)c3)nc2)C(=O)N[C@@H]2CCNC2)sc1C` gave NTMT1 inhibitor 56.2µM*.
COc1cccc2cc(C(=O)Nc3ccc(CC(=O)O)cc3)c(=O)oc12 was read as GALC G270D up inactive, HTT promoter inh 0.282µM*, HTT-AS promoter -90.3% and NTMT1 inhibitor inconclusive.
`COc1cc(OC)cc(N2CCN(C(=O)Nc3nc4cc(F)ccc4nc3OC)CC2)c1` gave NTMT1 inhibitor 1.8%.
CCCS(=O)c1ccc2nc(NC(=O)OC)[nH]c2c1 (stereo unspecified) was read as GALC G270D up inactive, HTT promoter inh -25.0%, HTT-AS promoter -31.4% and NTMT1 inhibitor 50.1µM*!.
`Cn1ccc2c(OCC(=O)Nc3ccc(OC(F)(F)F)cc3)cccc2c1=O` gave GALC G270D up inactive, HTT promoter inh 20µM*, HTT-AS promoter -76.3% and NTMT1 inhibitor -0.4%.
Screening CCC(=C(c1ccccc1)c1ccc(OCCN(C)C)cc1)c1ccccc1 returned HTT promoter inh -16.1%, HTT-AS promoter -26.2% and NTMT1 inhibitor 19.2µM*.
`N#Cc1ccc(-c2ccc(CNc3ccc(N4CCOCC4)cc3)cn2)cc1` gave NTMT1 inhibitor -1.3%.
For Cc1ccc(C(=O)Oc2ccc(-c3nc4ccccc4[nH]3)cc2)cc1Br the results were NTMT1 inhibitor -1.2%.
Nc1c(C(=O)Nc2ccc(C(=O)O)cc2)sc2nc3c(cc12)CCCC3 was read as GALC G270D up inactive, HTT promoter inh inconclusive, HTT-AS promoter -73.7% and NTMT1 inhibitor 25.1µM*.
For COC(=O)Nc1nc2ccc(S(=O)c3ccccc3)cc2[nH]1 (stereo unspecified) the results were GALC G270D up inactive, HTT promoter inh -14.6%, HTT-AS promoter -19.0% and NTMT1 inhibitor 4.8%[57.5 µM].
Screening COc1ccc(N(Cc2ccccc2)C(=O)c2nc(SC)ncc2Cl)cc1 returned GALC G270D up inactive, HTT promoter inh 20µM*, HTT-AS promoter -16.7% and NTMT1 inhibitor -3.9%.
COc1cc2c(cc1O)C1(Cc3ccc4c(c3C1O)OCO4)[N+](C)([O-])CC2 (stereo unspecified) was read as NTMT1 inhibitor 11.1%[29.8 µM].
CCCCOc1ccccc1C(=O)Nc1onc2c1CCCC2 was read as GALC G270D up inactive, HTT promoter inh -28.9%, HTT-AS promoter -17.2% and NTMT1 inhibitor -28.6%.
CC1=C(C)C(=O)OC(C(C)C2C(O)CC3C4C5OC5C5(O)CC(OC6OC(CO)C(O)C(O)C6O)CC(O)C5(C)C4CCC32C)C1 (stereo unspecified) was read as NTMT1 inhibitor -0.1%[12.6 µM].
Screening C=C(C(=O)O)C1CCC(C)C2CCC(=O)OC2(C)C1 (stereo unspecified) returned NTMT1 inhibitor -1.3%[57.5 µM].
`CC/C(=C(\c1ccccc1)c1ccc(OCCN(C)C)cc1)c1ccccc1` gave GALC G270D up inactive, HTT promoter inh -16.4%, HTT-AS promoter -29.1% and NTMT1 inhibitor inconclusive.
Screening OCCN(CCO)c1ncnc2c1cnn2-c1ccc(F)cc1 returned GALC G270D up inactive, HTT promoter inh 44.5%, HTT-AS promoter 7.94µM* and NTMT1 inhibitor 6.6%.
Screening CC(CC12CCCN1C(=O)C1CCCN1C2=O)OC(N)=O (stereo unspecified) returned NTMT1 inhibitor 6.8%[29.8 µM].
`COC(=O)c1c(-c2ccc(Cl)cc2)noc1N1CCN(c2cccc(C(F)(F)F)c2)CC1` gave GALC G270D up inactive, HTT promoter inh -27.0%, HTT-AS promoter inconclusive and NTMT1 inhibitor 3.8%.
For CCOc1ccc(Cc2cc([C@@H]3O[C@H](CO)[C@@H](O)[C@H](O)[C@H]3O)ccc2Cl)cc1 the results were NTMT1 inhibitor 12.6%.
